Where “and” joins values, the source holds several entries; their conditions need not be identical. Identical values can stand only once. Out of some 5,500 compounds screened, about 2,000 (36%) were called active. Not shown: some 18% with an inconclusive outcome. Cut-off read from the data, not from the text of the source: active = normalized growth mostly below about 0.91 (no sharp cut-off); inconclusive = no clear call, values can overlap the other calls; inactive = mostly above about 0.92. Some of the results follow.
Experiment: chemical genetic growth profiling, strain panel (AID 1159580);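 note: tested at 20 µM; growth read once vehicle control cultures reached saturation at 30 °C; 1 = growth at the plate median or of vehicle wells; lower values mean less growth of the strain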
Details: S. cerevisiae deletion strains, growth OD

Measured: normalized growth

OCCN(CCO)c1nc(N2CCCCC2)c2nc(N(CCO)CCO)nc(N3CCCCC3)c2n1
active: locus YDR195W, strain ref2 0.135 | locus YKR091W, strain srl3, stronger effect = lower value 0.551 | locus YOR083W, strain WHI5, stronger effect = lower value 0.233
inactive: locus YAL013W, strain DEP1, stronger effect = lower value 1.02 | locus YAL021C, strain ccr4, stronger effect = lower value 0.962 | locus YAL026C, strain drs2, stronger effect = lower value 0.964 | locus YAL030W, strain snc1, stronger effect = lower value 0.992 | locus YAL040C, strain CLN3, stronger effect = lower value 0.999 | locus YBL061C, strain skt5, stronger effect = lower value 0.992 | locus YBR009C, strain hhf1, stronger effect = lower value 0.981 | locus YBR021W, strain FUR4, stronger effect = lower value 0.956 | locus YBR023C, strain chs3, stronger effect = lower value 1 | locus YBR171W, strain sec66, stronger effect = lower value 0.994 | locus YBR229C, strain ROT2, stronger effect = lower value 1.01 | locus YBR231C, strain swc5, stronger effect = lower value 0.944 | locus YBR279W, strain paf1, stronger effect = lower value 0.986 | locus YCL011C, strain gbp2, stronger effect = lower value 0.998 | locus YCL016C, strain dcc1, stronger effect = lower value 1.03 | locus YCL029C, strain bik1, stronger effect = lower value 1.01 | locus YCL061C, strain MRC1 (second series), stronger effect = lower value 1 | locus YCL061C, strain MRC1, stronger effect = lower value 1 | locus YCL069W, strain vba3, stronger effect = lower value 0.97 | locus YCR088W, strain abp1, stronger effect = lower value 0.989 | locus YDL005C, strain med2, stronger effect = lower value 0.978 | locus YDL035C, strain GPR1, stronger effect = lower value 1.01 | locus YDL040C, strain nat1, stronger effect = lower value 0.976 | locus YDL074C, strain BRE1, stronger effect = lower value 0.979 | locus YDL101C, strain DUN1, stronger effect = lower value 1 | locus YDL134C, strain PPH21, stronger effect = lower value 1 | locus YDL185W, strain tfp1, stronger effect = lower value 0.995 | locus YDL192W, strain arf1, stronger effect = lower value 0.999 | locus YDR001C, strain nth1, stronger effect = lower value 0.993 | locus YDR069C, strain doa4, stronger effect = lower value 0.969 | locus YDR101C, strain arx1, stronger effect = lower value 0.99 | locus YDR137W, strain rgp1, stronger effect = lower value 1.01 | locus YDR150W, strain NUM1, stronger effect = lower value 1.01 | locus YDR159W, strain sac3, stronger effect = lower value 0.937 | locus YDR162C, strain NBP2, stronger effect = lower value 1 | locus YDR297W, strain sur2, stronger effect = lower value 0.997 | locus YDR318W, strain mcm21, stronger effect = lower value 0.996 | locus YDR334W, strain swr1, stronger effect = lower value 0.974 | locus YDR335W, strain msn5, stronger effect = lower value 0.988 | locus YDR363W, strain ESC2, stronger effect = lower value 1.03 | locus YDR388W, stronger effect = lower value 0.998 | locus YDR392W, strain spt3, stronger effect = lower value 0.898 | locus YDR502C, strain sam2, stronger effect = lower value 1.01 | locus YEL003W, strain gim4, stronger effect = lower value 0.964 | locus YEL037C, strain rad23, stronger effect = lower value 0.965 | locus YEL061C, strain CIN8 (second series), stronger effect = lower value 0.976 | locus YEL061C, strain CIN8, stronger effect = lower value 1.01 | locus YER002W, strain NOP16, stronger effect = lower value 1 | locus YER015W, strain faa2, stronger effect = lower value 0.978 | locus YER016W, strain bim1, stronger effect = lower value 0.976 | locus YER110C, stronger effect = lower value 1 | locus YER111C, strain swi4, stronger effect = lower value 0.971 | locus YER155C, strain BEM2 (second series), stronger effect = lower value 0.992 | locus YER155C, strain BEM2, stronger effect = lower value 1.01 | locus YER167W, strain BCK2, stronger effect = lower value 1.02 | locus YFR010W, strain ubp6, stronger effect = lower value 0.956 | locus YGL078C, strain dbp3, stronger effect = lower value 1 | locus YGL086W, strain mad1, stronger effect = lower value 0.998 | locus YGL167C, strain pmr1, stronger effect = lower value 0.987 | locus YGL173C, strain kem1, stronger effect = lower value 0.982 | locus YGL227W, strain vid30, stronger effect = lower value 0.989 | locus YGL240W, strain doc1, stronger effect = lower value 0.979 | locus YGL248W, strain PDE1, stronger effect = lower value 1.01 | locus YGL253W, strain hxk2, stronger effect = lower value 0.956 | locus YGR135W, strain pre9, stronger effect = lower value 0.993 | locus YGR229C, strain SMI1, stronger effect = lower value 0.996 | locus YGR252W, strain gcn5, stronger effect = lower value 0.931 | locus YHR013C, strain ard1, stronger effect = lower value 0.988 | locus YHR027C, strain rpn1, stronger effect = lower value 0.984 | locus YHR030C, strain SLT2, stronger effect = lower value 1.01 | locus YHR079C, strain IRE1 (second series), stronger effect = lower value 0.994 | locus YHR079C, strain IRE1, stronger effect = lower value 1.1 | locus YHR094C, strain hxt1, stronger effect = lower value 0.998 | locus YHR129C, strain ARP1, stronger effect = lower value 1.01 | locus YHR142W, strain chs7, stronger effect = lower value 0.97 | locus YHR200W, strain rpn10, stronger effect = lower value 1 | locus YIL066C, strain RNR3, stronger effect = lower value 1.02 | locus YIL073C, strain SPO22, stronger effect = lower value 1.01 | locus YIL125W, strain kgd1, stronger effect = lower value 1 | locus YIR030C, strain dcg1, stronger effect = lower value 0.995 | locus YJL092W, strain hpr5, stronger effect = lower value 0.979 | locus YJL095W, strain BCK1 (second series), stronger effect = lower value 0.997 | locus YJL095W, strain BCK1, stronger effect = lower value 0.988 and 1.01 | locus YJL115W, strain asf1, stronger effect = lower value 0.99 | locus YJL129C, strain trk1, stronger effect = lower value 0.95 | locus YJL134W, strain LCB3, stronger effect = lower value 1 | locus YJL154C, strain vps35, stronger effect = lower value 0.992 | locus YJL164C, strain tpk1, stronger effect = lower value 0.975 | locus YJL166W, strain qcr8, stronger effect = lower value 1.01 | locus YJL168C, strain set2, stronger effect = lower value 0.991 | locus YJL187C, strain SWE1 (second series), stronger effect = lower value 1 | locus YJL187C, strain SWE1, stronger effect = lower value 0.989 | locus YJR043C, strain POL32, stronger effect = lower value 1.01 | locus YJR066W, strain TOR1, stronger effect = lower value 0.982 | locus YJR075W, strain HOC1, stronger effect = lower value 0.997 | locus YKL009W, strain mrt4, stronger effect = lower value 0.998 | locus YKL068W, stronger effect = lower value 1 | locus YKL085W, strain MDH1 (second series), stronger effect = lower value 1.01 | locus YKL085W, strain MDH1, stronger effect = lower value 1.01 | locus YKL160W, strain elf1, stronger effect = lower value 1.04 | locus YKL190W, strain CNB1, stronger effect = lower value 1.01 | locus YKR001C, strain vps1, stronger effect = lower value 1.02 | locus YKR026C, strain gcn3, stronger effect = lower value 0.991 | locus YLL001W, strain dnm1, stronger effect = lower value 1 | locus YLL026W, stronger effect = lower value 0.99 | locus YLL041C, strain sdh2, stronger effect = lower value 0.969 | locus YLR027C, strain aat2, stronger effect = lower value 0.986 | locus YLR039C, strain RIC1, stronger effect = lower value 1.06 | locus YLR058C, strain SHM2, stronger effect = lower value 1.01 | locus YLR102C, strain apc9, stronger effect = lower value 0.987 | locus YLR113W, strain HOG1, stronger effect = lower value 0.999 | locus YLR221C, strain rsa3, stronger effect = lower value 1.02 | locus YLR258W, strain gsy2, stronger effect = lower value 0.997 | locus YLR262C, strain YPT6 (second series), stronger effect = lower value 1.02 | locus YLR262C, strain YPT6, stronger effect = lower value 0.994 | locus YLR268W, strain sec22, stronger effect = lower value 1.01 | locus YLR320W, strain mms22, stronger effect = lower value 1.04 | locus YLR330W, strain CHS5, stronger effect = lower value 1.01 | locus YLR342W, strain FKS1 (second series), stronger effect = lower value 1.02 | locus YLR342W, strain FKS1, stronger effect = lower value 0.99 | locus YLR357W, strain rsc2, stronger effect = lower value 0.985 | locus YLR370C, strain arc18, stronger effect = lower value 0.999 | locus YLR371W, strain rom2, stronger effect = lower value 0.996 | locus YLR384C, strain iki3, stronger effect = lower value 0.994 | locus YLR418C, strain cdc73, stronger effect = lower value 0.976 | locus YML016C, strain PPZ1, stronger effect = lower value 1.01 | locus YML032C, strain rad52, stronger effect = lower value 0.988 | locus YML120C, strain ndi1, stronger effect = lower value 1.02 | locus YML124C, strain tub3, stronger effect = lower value 0.995 | locus YMR058W, strain fet3, stronger effect = lower value 0.968 | locus YMR078C, strain ctf18, stronger effect = lower value 0.994 | locus YMR125W, strain sto1, stronger effect = lower value 0.992 | locus YMR129W, stronger effect = lower value 0.983 | locus YMR205C, strain PFK2, stronger effect = lower value 1.01 | locus YMR223W, strain ubp8, stronger effect = lower value 0.997 | locus YMR231W, strain pep5, stronger effect = lower value 0.989 | locus YMR307W, strain GAS1, stronger effect = lower value 1.02 and 0.989 | locus YNL067W, strain RPL9B, stronger effect = lower value 1 | locus YNL071W, strain lat1, stronger effect = lower value 0.98 | locus YNL128W, strain TEP1, stronger effect = lower value 0.995 | locus YNL153C, strain GIM3, stronger effect = lower value 0.968 | locus YNL175C, strain NOP13, stronger effect = lower value 0.993 | locus YNL183C, strain NPR1, stronger effect = lower value 0.956 | locus YNL197C, strain WHI3, stronger effect = lower value 0.988 | locus YNL209W, strain ssb2, stronger effect = lower value 0.993 | locus YNL224C, strain SQS1, stronger effect = lower value 0.999 | locus YNL233W, strain BNI4, stronger effect = lower value 0.982 | locus YNL248C, strain rpa49, stronger effect = lower value 0.973 | locus YNL250W, strain rad50, stronger effect = lower value 1.01 | locus YNL271C, strain bni1, stronger effect = lower value 0.998 | locus YNL298W, strain CLA4, stronger effect = lower value 0.991 | locus YNL307C, strain MCK1, stronger effect = lower value 0.997 | locus YNL322C, strain KRE1 (second series), stronger effect = lower value 0.988 | locus YNL322C, strain KRE1, stronger effect = lower value 1.02 | locus YNR049C, strain mso1, stronger effect = lower value 0.984 | locus YNR052C, strain pop2, stronger effect = lower value 1 | locus YOL012C, strain htz1 2.13 | locus YOL147C, strain pex11, stronger effect = lower value 1 | locus YOR001W, strain rrp6, stronger effect = lower value 0.928 | locus YOR061W, strain CKA2, stronger effect = lower value 1.02 | locus YOR069W, strain VPS5, stronger effect = lower value 1.01 | locus YOR070C, strain gyp1, stronger effect = lower value 0.996 | locus YOR080W, strain dia2, stronger effect = lower value 0.986 | locus YOR083W, strain WHI5 (second series), stronger effect = lower value 0.981 | locus YOR106W, strain vam3, stronger effect = lower value 1.01 | locus YOR136W, strain idh2, stronger effect = lower value 1 | locus YOR144C, strain elg1, stronger effect = lower value 0.999 | locus YOR184W, strain ser1, stronger effect = lower value 0.997 | locus YOR231W, strain MKK1, stronger effect = lower value 1.02 | locus YOR265W, strain rbl2, stronger effect = lower value 0.997 | locus YOR270C, strain vph1, stronger effect = lower value 0.948 | locus YOR290C, strain snf2, stronger effect = lower value 0.931 | locus YOR316C, strain cot1, stronger effect = lower value 0.999 | locus YPL051W, strain arl3, stronger effect = lower value 1.05 | locus YPL055C, strain LGE1, stronger effect = lower value 0.996 and 1.03 | locus YPL078C, strain atp4, stronger effect = lower value 1 | locus YPL106C, strain sse1, stronger effect = lower value 1.01 | locus YPL240C, strain hsp82, stronger effect = lower value 0.99 | locus YPL241C, strain CIN2, stronger effect = lower value 1 | locus YPL256C, strain CLN2, stronger effect = lower value 1 | locus YPR119W, strain clb2, stronger effect = lower value 0.994 | locus YPR141C, strain kar3, stronger effect = lower value 0.995 | locus YPR163C, strain tif3, stronger effect = lower value 1 | locus YPR167C, strain met16, stronger effect = lower value 0.996 | strain wtn01, stronger effect = lower value 0.994

Source: PubChem BioAssay AID1159580 (chemical genetic matrix, 2015)
